Screening data from PubChem BioAssay.
Most compounds without a hit are left out; they make up all but 0.5% or so of the library.
E coli growth-1 = bacterial growth inhibition, counter-screen for AddAB inhibitors | E. coli V3065 growth, OD600 absorbance, 18 h | inhibition, % at 11.9 µM | 0.27% of 330,000 active;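 active = inhibition above the campaign's mean inhibition across all tested compounds plus 3 SD, cut at about 9.9% in these data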;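 note: uninfected addAB+ strain grown without phage in ampicillin broth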
phage Ecoli inh = E. coli growth loss with phage present; growth absorbance; AID 651602; 0.26% of 360,000 active; inhibition, % at 11.9 µM; in the data active = inhibition above about 11%
Tat transport = inhibitors of E. coli Tat protein transport; E. coli MC4100 TorA-mCherry Tat export, fluorescence; 0.036% of 340,000 active; inhibition, % at 10 µM;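 active = mean replicate inhibition at least 50% and at least half of replicates individually reaching 50%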;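 note: exported cargo escapes ClpAP degradation while cytoplasmic cargo is degraded and loses fluorescence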
AddAB inh = less growth of phage-infected E. coli with AddAB. inhibition, % at 11.9 µM. AID 435030. E. coli expressing H. pylori AddAB, absorbance growth. 0.29% of 330,000 active; in the data active = inhibition above about 12%
E coli growth-2 = E. coli growth inhibition; OD600 absorbance (test concentration not listed); AID 1053175; Escherichia coli growth, OD600, 23 h; stronger effect = lower value; 0.21% of 330,000 active;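 active = OD600 absorbance below the run mean of sample wells minus 3.6 SD, in any replicate, cut at about 0.56 in these data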
Numbers stand for hits; 0 = inactive; - = no result given.

SMILES	E coli growth-1	phage Ecoli inh	Tat transport	AddAB inh	E coli growth-2
Cc1cc(O)c(Sc2ncn[nH]2)cc1NS(=O)(=O)c1ccc(Cl)cc1	0	0	0	0	0
CSc1nc2ccc(Cl)cc2[nH]1	0	0	0	0	0
O=C(N/N=C\c1ccc(F)cc1)c1ccc(F)cc1	0	0	0	0	-
CCOc1cccc(/C=N/NC(=S)Nc2ccccc2[N+](=O)[O-])c1O	0	10.9	0	0	-
O=C(Cn1c(CO)nc2ccccc21)NCCc1ccc(F)cc1	10	0	0	0	0
COc1ccc(C2CC(=O)C=C(c3cccc(Br)c3)C2)cc1 (stereo unspecified)	-	-	-	-	0
COc1cccc(-c2cnc(C(O)c3cc(F)cc(Cl)c3)[nH]2)c1 (stereo unspecified)	-	0	-	-	-
CCOc1ccc(Nc2nc(NCC3CCCO3)c3ccccc3n2)cc1 (stereo unspecified)	0	0	0	0	0.491
COC(=O)C(Cc1ccccc1)NC(=O)Nc1ccc(S(N)(=O)=O)cc1 (stereo unspecified)	-	-	-	-	0
Cc1ccc(NC(=O)c2nc[nH]c2C(=O)NC(C)c2ccccc2)cc1 (stereo unspecified)	-	-	-	-	0
Cc1cc(Nc2ccc(Cl)cc2)nc(NCc2ccccc2)n1	0	0	0	0	0.408
O=C(NC(=S)NNC(=O)c1cnccn1)c1ccc(F)cc1	0	0	0	0	0.405
C#CCOCCOCCOCCNc1nc(N2CCN(C(=O)CCCCCCCCCCNC(=O)C(CCCCN)n3cc(CCCC(=O)O)nn3)CC2)nc(N2CCN(C(=O)CCCCCCCCCCNC(=O)C(CCCCN)n3cc(CCCC(=O)O)nn3)CC2)n1 (stereo unspecified)	-	-	-	-	0
O=C(Nc1cccc([N+](=O)[O-])c1)c1cccc(C(=O)Nc2cccc([N+](=O)[O-])c2)c1	0	0	0	0	-
O=C(C=Cc1ccoc1)c1ccccc1O	-	-	-	-	0
CCCc1cc(=O)n2[nH]cc(-c3ccc(Cl)cc3)c2n1	-	0	0	-	0.35
Cc1cc2cc(CCNC(=O)c3ccc(Br)o3)c(=O)[nH]c2cc1C	12.0	0	0	0	0
CC(=O)N1CCN(c2ccc(NC(=O)C=Cc3ccccc3)cc2)CC1	-	-	-	-	0
CCC(=O)Nc1cccc(C2=NOC3(C2)CC(C(N)=O)N(C(=O)CC)C3)c1 (stereo unspecified)	-	-	-	-	0
CCn1cc(C(=O)O)c(=O)c2cc(Br)ccc21	0	0	0	0	0.557
O=S1(=O)C2CC3C=C[C@]2(CN1Cc1ccc(C(F)(F)F)cc1)O3 (stereo partly specified)	-	-	-	-	0
NC1=NC[C@@H](CC2CCCCC2)N1CCc1cc(C(F)(F)F)cc(C(F)(F)F)c1	0	-	0	0	0.062
O=C(NC(=S)NNC(=O)c1ccco1)c1ccccc1	0	0	0	0	0.51
CCOc1ccc(N(CC(=O)Nc2ccc(C)cc2)S(=O)(=O)c2c(C)noc2C)cc1	0	18.0	0	0	0
CCC[C@@H](CN1CCC[C@H]1CN1C(N)=NC[C@H]1CC(C)C)N1C[C@@H]([C@H](C)CC)N(CCCC2CCCC2)C1=N	0	0	0	0	0.432
SMILES	E coli growth-1	phage Ecoli inh	Tat transport	AddAB inh	E coli growth-2
O=[N+]([O-])c1cc([N+](=O)[O-])c2cccnc2c1Oc1ccccc1O	0	0	0	0	0
O=C(NCc1nc2ccccc2[nH]1)c1cccc(S(=O)(=O)N2CCCC2)c1	10.1	0	0	0	0
CCCC(CN1CCCC1CN1C(N)=NCC1Cc1ccccc1)N1CC(Cc2ccccc2)N(CCCC2CCCC2)C1=N (stereo unspecified)	-	-	-	-	0.344
COc1ccc(C=NNc2cc(C)nc3ccccc23)cc1	-	-	-	-	0.49
Cc1nc(C)c(C(=O)Nc2cccc(Cl)c2)o1	0	0	0	0	0
CC(=O)OC1C(Oc2c(O)c(C)c3c4c2C(C)CCC4C(C)CC3C=C(C)C)OCC(O)C1O (stereo unspecified)	-	-	-	-	0
C/C(=N\Nc1ncnc2sc(C)c(C)c12)c1ccccn1	14.3	0	0	0	-
OC(CNCCC1C=Nc2ccccc21)Cn1c2ccc(Cl)cc2c2cc(Cl)ccc21 (stereo unspecified)	0	0	0	0	0.054
CCCOc1ccccc1C=NNc1ccnc(=O)[nH]1	-	-	-	-	0
Cc1nc2ccccc2n1N=Cc1ccc([N+](=O)[O-])o1	-	-	-	-	0.29
CS(=O)(=O)c1ccc(C(O)C(CF)NC(=O)C(Cl)Cl)cc1 (stereo unspecified)	-	-	-	-	0.06
O=C(CN1C(=O)COc2ccccc21)NNC(=O)Nc1ccccc1F	0	0	0	0	0
CCOc1ccc(Nc2c3ccccc3nc3ccccc23)cc1	0	0	0	0	0.516
C=CCNC(=S)N1CCC(C(=O)c2ccc(OC)cc2)CC1	0	0	0	0	0
CSc1cccc(NC(=O)CCNC(=O)c2ccco2)c1	0	0	0	0	0
COc1ccc(/C=C/C(O)=C(\C#N)c2nnc(N3CCOCC3)n2-c2ccccc2)cc1OC	0	0	0	0	0.43
CC(C)(C)C(=O)Nc1ccc(Sc2ccc([N+](=O)[O-])cc2)cc1	0	0	0	0	0
COC1C=CO[C@@]2(C)Oc3c(C)c(O)c4c(O)c(c(C=NN5CCN(C)CC5)c(O)c4c3C2=O)NC(=O)C(C)=CC=CC(C)C(O)C(C)C(O)C(C)C(OC(C)=O)C1C (stereo partly specified)	-	-	-	-	0.074
COC(=O)C1N2C(=O)C(NC(=O)COc3ccccc3)C2SC1(C)C (stereo unspecified)	-	-	-	-	0
CC[C@@H](C(=O)[C@@H](C)[C@@H](O)[C@H](C)[C@@H]1O[C@@H]([C@@H](CC)C(=O)O)CC[C@@H]1C)[C@H]1O[C@]2(C=C[C@@H](O)[C@]3(CC[C@@](C)([C@H]4CC[C@](O)(CC)[C@H](C)O4)O3)O2)[C@H](C)C[C@@H]1C	-	12	0	-	-
Cc1cc(C)cc(NC(=O)Cn2cc3c(n2)CCCCC3)c1	0	-	-	0	0
CCC[C@@H](CN1CCC[C@H]1CN1C(N)=NC[C@H]1C(C)C)N1C[C@@H]([C@H](C)CC)N(CCCC2CCCC2)C1=N	0	0	0	0	0
CN(C)CCCNc1cc(C(C)(C)C)nc2c(-c3ccc(Cl)cc3)cnn12	0	0	0	0	0.27
COc1ccc2nc(C)cc(NN=Cc3ccccc3)c2c1	-	-	-	-	0.439
CN(C)C=C1N=C(c2cccs2)OC1=O	-	-	-	-	0
NC(=O)c1ccc(N=Cc2ccc([N+](=O)[O-])s2)cc1	0	0	0	0	0.347
S=C(NCc1ccco1)Nc1ccc(Cl)c(Cl)c1	0	0	0	0	0.47
CCN(c1ccccc1)S(=O)(=O)c1ccc(Cl)c(C(=O)O)c1	0	0	0	0	0.55
C#CCOCCOCCOCCNc1nc(N2CCN(C(=O)C(CCCCN)n3cc(C(N)CO)nn3)CC2)nc(N2CCN(C(=O)C(Cc3ccc(O)cc3)n3cc(C(N)C(C)CC)nn3)CC2)n1 (stereo unspecified)	-	-	-	-	0
CC(C)N1CCc2c(sc(NC(=O)c3nc4ccccc4s3)c2C(N)=O)C1	0	0	0	0	0
